The values below come from PubChem BioAssay AID1508622 (National Center for Advancing Translational Sciences (NCATS), 2021).

Active and inactive are the calls of the source. The call rests on the fitted dose curve; in most records, active means well fitted activation curve with a large enough effect; inconclusive means small, poorly fitted or top-dose-only effect; inactive means no such curve, though single readings can be large or run the other way.
Potency means the concentration at half of the fitted maximal effect.

The assay can be described thus: Confirmatory qHTS for Identification of Small Molecule Activators of Huntingtin-Antisense Promoter Activity. As to conditions: HEK293 HTT-AS promoter firefly luciferase reporter, 24 h; series mostly up to 57.5 µM; activity change, positive = activation: at the top concentration. From the text: Assay Provider: Russell L. Margolis M.D.
Department Neurology, Johns Hopkins University School of Medicine, Baltimore, MD
Huntington's Disease (HD) is a neurodegenerative disorder caused by a CAG repeat expansion in exon 1 of huntingtin (HTT). While there are currently no disease-modifying treatments for HD, recent efforts have focused on development of nucleotide-based therapeutics to lower HTT expression. As an alternative to siRNA or oligonucleotide methods, we hypothesized that suppression of HTT expression might be accomplished by small molecules that either (1) directly decrease HTT expression by suppressing HTT promoter activity or (2) indirectly decrease HTT expression by increasing the promoter activity of HTT-AS, the gene antisense to HTT that appears to inhibit expression of HTT.
We developed and employed a high throughput screen for modifiers of HTT and HTT-AS promoter activity using luminescent reporter HEK293 cells; of the 52,041 compounds tested, we identified 898 replicable hits. We used a rigorous stepwise approach to assess compound toxicity and the capacity of the compounds to specifically lower huntingtin protein in 5 different cell lines, including HEK293 cells, HD lymphoblastoid cells, mouse primary neurons, HD iPSCs differentiated into cortical-like neurons, and HD hESCs. We found no compounds which were able to lower huntingtin without lowering cell viability in all assays, though the potential efficacy of a few compounds at non-toxic doses could not be excluded.
SEQUENCE No. (1, 2, 3, etc.); […] (e.g., Cells, Incubation, Reagent, etc.); VALUE and DESCRIPTION.
1; Reagent; 4 uL; 2,500 Hek293 luciferase reporter cells per wells
3; Compound; 23 nL; Control inhibitor / compound library
5; Reagent; 2.5 uL; Firefly Luc reagent; Dual-Glo Luciferase Reporter Assay System (Promega)
6; Time; 10 min; room temperature incubation
7; Detection; Luminescence; FLuc
NOTES (numbers refer to sequence above)
1; High-throughput screening, measuring luminescence from a Hek293 luciferase reporter, was performed in 1,536 well white-walled tissue-culture treated plates. 2,500 cells were plated in 4 uL of Opti-MEM per well using a Multidrop Combi Reagent Dispenser (ThermoFisher).
2; Assay plates were cultured for 24 hours.
3; Control inhibitor (PTC124; final concentration of 50 uM) and compound library (at final concentrations of 460 nM - 57.5 uM) were added to the assay plate using the Kalypsis Pintool Robotic System equipped with 1536 pinheads.
4; Cells were then incubated for 24 hours at 37C prior to luminescence measurements.
5; In all cases, luminescence was measured using the Dual-Glo Luciferase Reporter Assay System (Promega) following the manufacturer's instructions.
6; Room temperature incubation.
7; Luminescence signal was obtained using the PerkinElmer ViewLux plate reader. Results were normalized to vehicle control (0% activity) and zero RLU (-100% activity).
Turning to `CCCN(C(=O)CCc1nc(-c2ccc(C)cc2)no1)c1ccc(OCC)cc1`, the “activity change, positive = activation” value was -22% (inactive).

For `CCOc1ccc(-c2nc(CSCC(=O)NCCc3ccc(OCC)c(OCC)c3)c(C)o2)cc1`, the “activity change, positive = activation” value is -49.7% (inactive).

Take `COc1cc(C(=O)NCCSc2c(-c3ccccc3)[nH]c3ccccc23)cc(OC)c1OC`: the “activity change, positive = activation” value is -36.2% (inactive).

Take `Cc1ccc(Cl)cc1N1CCN(C(=O)CCS(=O)(=O)c2ccc3c(c2)oc(=O)n3C)CC1`: the “activity change, positive = activation” value was -41.9% (inactive).

Turning to `CCOC(=O)c1cc(-c2ccccc2)n(CCC(=O)Nc2ccc(OC)c(Cl)c2)c1C`, the “activity change, positive = activation” value was -18.6% (inactive).

`CCN(CC)S(=O)(=O)c1ccc(C(=O)NCCSc2c(-c3ccc(OC)cc3)[nH]c3ccccc23)cc1`: the “activity change, positive = activation” value was -9.42% (inactive).

For `COc1cc(CCC(=O)NCc2ccc3c(c2)CCN3C(=O)c2ccccc2)cc(OC)c1OC`, the “activity change, positive = activation” value is -12.6% (inactive).

For `COc1ccc(NS(=O)(=O)c2ccc(N3CCCCS3(=O)=O)cc2)cc1Cl`, the “activity change, positive = activation” value was -94% (inactive).

For `CCCCc1nc2cc(C=CC(=O)NO)ccc2n1CCN(CC)CC`, the Potency was 8.49 µM (active).

Consider `CCOc1ccc(C(=O)N(Cc2cc(OC)c(OC)c(OC)c2)c2ccccn2)cc1`, for which the “activity change, positive = activation” value was -81.2% (inactive).

As for `COc1ccc(-c2noc(C(C)NC(=O)c3ccco3)n2)cc1` (stereo not given), the “activity change, positive = activation” value is -28.4% (inactive).

With `COc1ccc(S(=O)(=O)N2CCC(C(=O)Nc3ccc(Oc4ccccc4)cc3)CC2)cc1OC`, the “activity change, positive = activation” value is -27.8% (inactive).

Take `CCOc1ccc(C(=O)NCc2ccc3c(c2)CCN3C(=O)c2ccccc2)cc1`: the “activity change, positive = activation” value was -14.1% (inactive).

As to `COc1ccc(NC(=O)c2cc(S(=O)(=O)NCCC3=CCCCC3)ccc2F)cc1`, the “activity change, positive = activation” value is -95.1% (inactive).

Regarding `CC(=O)c1c(C)oc2ccc(N(C(=O)c3ccncc3)S(=O)(=O)c3ccc(F)cc3C)cc12`, the “activity change, positive = activation” value was -60.5% (inactive).

`CCc1ccc(OCC(=O)NCC(c2ccc(Cl)cc2)N2CCOCC2)cc1` (stereo not given): the “activity change, positive = activation” value is -12.9% (inactive).

On to `COc1ccccc1N1CCN(C(=O)C2CCCN(S(=O)(=O)c3ccc4c(c3)CCCN4C(C)=O)C2)CC1` (stereo not given), for which the “activity change, positive = activation” value is -55.3% (inactive).

As for `Cc1ccc(C)c(N2CCN(S(=O)(=O)c3ccc(C(=O)N(C)C)s3)CC2)c1`, the “activity change, positive = activation” value is -84.7% (inactive).

Regarding `CCOC(=O)c1ccc(Nc2nc3nonc3nc2Nc2cccc(C)c2C)cc1`, the “activity change, positive = activation” value is -92.9% (inactive).

For the compound `CCOc1ccc(CCNC(=O)c2cc3n(n2)CCCN(Cc2ccc(C)cc2)C3=O)cc1OCC`, the “activity change, positive = activation” value is -25.1% (inactive).

`CCOC(=O)c1cc(-c2ccccc2)n(-c2cccc(C(=O)Nc3cccc(F)c3)c2)c1C`: the “activity change, positive = activation” value was -23.3% (inactive).

Turning to `CCC(C(=O)NCc1ccc(OC)c(OC)c1)n1nc(C)c2c(C)n(-c3ccc(C)cc3)nc2c1=O` (stereo not given), the “activity change, positive = activation” value is -57.8% (inactive).

On to `COc1ccccc1NC(=O)c1ccc(-c2nc(COc3ccc(C)cc3)c(C)o2)cc1`, for which the “activity change, positive = activation” value was -54.7% (inactive).

With `CCOC(=O)C1=C(CN2CCN(c3ccc(OC)cc3)CC2)NC(=O)NC1c1ccc(OC)cc1` (stereo not given), the “activity change, positive = activation” value was -49.8% (inactive).

`COc1ccc2[nH]cc(CCNC(=O)c3cnn(-c4ccc(C)cc4)c3C3CCN(C(=O)OC(C)(C)C)CC3)c2c1`: the “activity change, positive = activation” value is -37% (inactive).

For the compound `CCOC(=O)C1CCCN(S(=O)(=O)c2ccc3c(c2)CCCN3C(C)=O)C1` (stereo not given), the “activity change, positive = activation” value is -33% (inactive).

For `CC1CCN(C(=O)CSc2nnc(NC(=O)Nc3ccccc3)s2)CC1`, the “activity change, positive = activation” value is -27% (inactive).

As to `CCOC(=O)C1CCN(S(=O)(=O)c2ccc(N3CCCCS3(=O)=O)cc2)CC1`, the “activity change, positive = activation” value was -35% (inactive).

As to `Cc1ccc(Cl)cc1-n1ncc2c(NCCCc3ccccc3)ncnc21`, the “activity change, positive = activation” value was -20.6% (inactive).

Regarding `CCN(C(=O)c1cc2c(s1)-c1ccccc1OC2)c1cccc(C(F)(F)F)c1`, the “activity change, positive = activation” value is -30.3% (inactive).

For the compound `Cn1c(NCCN(CCO)CCCc2ccc([N+](=O)[O-])cc2)cc(=O)n(C)c1=O`, the “activity change, positive = activation” value was -9.85% (inactive).

As to `COc1ccc(-c2noc(N3CCN(c4cccc(Cl)c4)CC3)n2)cc1OC`, the “activity change, positive = activation” value was -54.7% (inactive).

Turning to `COc1ccc(Cl)cc1NC(=O)CSc1nccn1-c1ccc(Cl)cc1`, the “activity change, positive = activation” value was -61.5% (inactive).

For the compound `Cc1cc(NC(=O)c2cc(Cl)ccc2Cl)ccc1-c1cc2ccccc2oc1=O`, the “activity change, positive = activation” value is -43.5% (inactive).

With `CCOC(=O)C1CCCN(C(=O)Cn2ncc3c(C)n(Cc4ccc(F)cc4)c(C)c3c2=O)C1` (stereo not given), the “activity change, positive = activation” value was -48.6% (inactive).

For the compound `COc1ccc(CNC(=O)c2c(Nc3ccccc3C)sc(C(=O)c3ccccc3)c2N)cc1`, the “activity change, positive = activation” value was -32.9% (inactive).

Turning to `COc1ccc(S(=O)(=O)N(CCc2ccccc2)CC(=O)Nc2cc(C)cc(C)c2)cc1OC`, the “activity change, positive = activation” value is -24.1% (inactive).

Take `Cc1ccccc1-c1nc(CS(=O)CC(=O)N2CCN(c3cc(Cl)ccc3C)CC2)c(C)o1` (stereo not given): the “activity change, positive = activation” value was -92.8% (inactive).

As for `COc1cc(OC)cc(C(=O)Nc2ccc3c(c2)CCCN3C(=O)c2cccs2)c1`, the “activity change, positive = activation” value is -33.5% (inactive).

With `CC(C)Cn1c(-c2ccc(S(=O)(=O)N3CCCC3)cc2)csc1=Nc1ccccc1`, the “activity change, positive = activation” value was -45.1% (inactive).
